Assay results: the OligoGym collection

What follows are sequences tested against UST (assay: pooled miR-30 sensor sort-seq; sequence = guide strand). Details: shRNA.
Note: reference of the scale not given here.

Sequence | sensor-assay potency score (higher = more potent)
TAAAACTCGTACTCGTATCTCA | 0.226
TACTCGTATCTCATCCGCTGGT | -0.000159
TTCAAGAATACACTCATTGATA | -0.731
TTCATTTTTAGTAAGCCTGGTT | 0.157
ATCCTGTTCTTCATCGTCGATT | -1.53
TTGAGGAAATGAACATGTCGAG | -0.72
TACCCTGTTGTACACCACCTGG | -1.05
AAATAGTTGGATAAGAACCGGT | -0.125
TATATTTTTAATCAGTTCCATT | -1.14
TTGTACACCACCTGGCTTGGGA | -0.187

The sequences below were run against UTP18 in the same assay as above. Details: shRNA.

Sequence | sensor-assay potency score (higher = more potent)
TTTCTTGGAGACAAGAATCTTG | -0.491
TAGTGATACAGCATTATCTAAT | -1.01
TAGACATAAAGAACCTTGCTGT | 0.607
TTTTTCATCATATCCTTCCGAA | 0.00107
TTAATCCATATAAACTGCCTTC | -0.603
TTTGCAACAAATCATCTTCATC | -0.536
TTTATGAGCAAGAAGGACCCAT | 0.234
TTCATCTTCTTCATCCACCCAA | 0.245
TTCACTAGCATTTTTCATCATA | -0.646
TTCATCTTCAAGATTCCTCTTG | 0.439
ATTAGCACTAAAACAAGCCTTA | 0.102
TTTTCCGCTTAGTAGTCTCTGC | -0.432

These sequences were tested against UTP3 in the same assay as above. Details: shRNA.

Sequence | sensor-assay potency score (higher = more potent)
TAAGTGTCAACAGATGACGAAT | -1.16
TTGATAGGTAATAGCTCTCTTT | -1.33
TATTTCTTTATAGTACTTCAGT | -0.591
ATCATCTCCATTTTCGTCGGTG | -0.329
TGAAACTTTAGCCAAATCCTTC | -1.04
TTTCTCTTTAGCTTTTGCCTGT | 0.173
TTTCACTGAAACTTTAGCCAAA | -0.944
TTTACGAACTTCACGAACCTGG | -0.0211
TTCGTCGTCCTCATCGTCCATA | -0.923
TTTCTTTACAGCATCATCCTTA | 0.221
TTTCGGTAGGTAACAAGCCTTT | -1.19
TATAGTACTTCAGTTTTGCTTT | -0.531

These sequences were tested against UTS2D in the same assay as above. Details: shRNA.

Sequence | sensor-assay potency score (higher = more potent)
AAAGTTAGGAGTCCAAAGCAAA | -1.56
ATTTGTATATTTTTTATCTGGA | -0.591
TTAGGAGTCCAAAGCAAACAGT | -1.23
ATTTTTATTCAGTAGAGCCAGC | -1.2
TTGTAAAAAAATCAACACGGAT | -1.39
TCTTTTAGCTTTTCCAGCTGGT | 0.0536
